# Screens deposited in PubChem by several laboratories.
# ROMK mod – modulates human ROMK potassium channel activity. P48048. Tet-inducible ROMK, thallium flux fluorescence; actives lie on both sides. B-score at 10 µM. actives 2% (n = 130,000). AID 1918;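 active means signal ratio slope over the read window, or its plate-corrected B-score, at least 3 SD from the plate mean, either direction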;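 further: B-score of the F/F0 ratio slope over 7 to 12 s after thallium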
# Target sequence (P48048 whole entry, looked up): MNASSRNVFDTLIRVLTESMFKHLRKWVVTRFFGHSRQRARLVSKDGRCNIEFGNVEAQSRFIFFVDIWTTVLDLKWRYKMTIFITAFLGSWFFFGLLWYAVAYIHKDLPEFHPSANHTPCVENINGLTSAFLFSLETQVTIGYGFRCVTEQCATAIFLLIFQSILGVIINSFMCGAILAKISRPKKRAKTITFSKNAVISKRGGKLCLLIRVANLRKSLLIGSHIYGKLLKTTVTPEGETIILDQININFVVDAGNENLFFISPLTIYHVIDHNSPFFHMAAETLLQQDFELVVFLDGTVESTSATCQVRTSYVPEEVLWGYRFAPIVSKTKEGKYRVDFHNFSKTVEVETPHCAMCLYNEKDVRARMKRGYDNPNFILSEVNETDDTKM
# PTEN del growth – suppresses growth of cells with PTEN deletion; HCT116 PTEN-null viability, CellTiter-Glo, 60 h; stronger effect = lower value; actives 1.2% (n = 140,000); viability, % at 10 µM; AID 827;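 active means viability at or below a set limit, 4 SD under the median of all tested compounds, cut at about 3.7% in these data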;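 further: PTEN knockout HCT116 line with beta catenin targeted HCT116 as companion control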
# L major viab – reduces viability of Leishmania major promastigotes; resazurin fluorescence viability; inhibition, % at 10 µM; actives 9% (n = 200,000); in the data active means inhibition above about 50%;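 further: promastigotes grown with compound for 44 hours at 28 °C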
# p97 inhibitor – inhibitors of human p97 ATPase; P55072; recombinant p97 ATPase, Kinase-Glo ATP luminescence, 3 h; inhibition, % at 8 µM; actives 0.42% (n = 220,000); AID 1481; in the data active means inhibition above about 15%
# Insulin prom inh – TRM-6 insulin promoter activity inhibition | TRM-6 cells (human fetal islet line), insulin promoter-eGFP reporter, imaging; reporter expression induced with tamoxifen | inhibition, % at 2 µM | actives 0.9% (n = 130,000) | AID 1273;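 active means inhibition above the mean plus 3 SD, with well images judged a real hit on visual review, cut at about 60% in these data, passing the limit was not always enough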
# HCT116 bCat-KO – beta-catenin-lacking colon tumor cell growth suppression; actives 1.5% (n = 140,000); viability, % at 10 µM; AID 818; HCT116 beta-catenin knockout viability, CellTiter-Glo, 60 h; stronger effect = lower value;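 active means viability at or under a set limit, the compound median less 4 SD, cut at about 6% in these data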
# A number is an active result; i = inactive; nt = not tested or not shown. Rows were chosen to be rich in hits. Some 10% of all compounds tested hit in one or more screens of this group.
SMILES,ROMK mod,PTEN del growth,L major viab,p97 inhibitor,Insulin prom inh,HCT116 bCat-KO
CCSc1nc2ccccc2n1C(=O)/C=C\c1ccc(OC)c(OC)c1,nt,i,90,i,nt,1.7
CC(=O)c1ccc(NC(=O)C(C)N2CCN(C/C=C/c3ccccc3)CC2)cc1 (centres undefined),i,nt,86.2,i,i,nt
O=C(/C=C/c1ccc2c(c1)OCO2)Nc1nc(-c2ccc(F)cc2F)cs1,nt,i,i,i,i,5.8
Cc1ccc(S(=O)(=O)N(CC(=O)N2CCN(c3ccc(F)cc3)CC2)C2CCCCC2)cc1,nt,i,59,i,i,i
Cc1ccc(N2C(=O)c3ccccc3C2=O)cc1,i,nt,nt,i,nt,nt
Cc1ccc(SCC(=O)O/N=C(\N)c2ccc([N+](=O)[O-])cc2)cc1,nt,i,i,i,i,i
N#Cc1nc(-c2ccccc2)oc1NCCN1CCCCC1,nt,i,86.6,i,i,i
COc1ccc(OC)c(C(c2nnnn2C2CCCC2)N2CCN(c3ccccc3)CC2)c1 (centres undefined),nt,i,97,i,nt,i
Cc1ccc2nc(C(=O)N3CCc4c([nH]c5ccccc45)C3c3ccccn3)cn2c1 (centres undefined),nt,nt,68.2,i,i,nt
O=C1C(NS(=O)(=O)c2cccs2)=C(N2CCN(c3cccc(Cl)c3)CC2)C(=O)c2ccccc21,i,i,99,i,i,i
O=C(CSCc1ccc(Cl)cc1)Nc1ccc(S(=O)(=O)N2CCOCC2)cc1,nt,i,87.6,i,i,i
S=C(Nc1ccccc1Cl)N(Cc1ccccc1)Cc1cccnc1,i,nt,91.5,i,i,nt
Cc1cc2nncn2c(Cc2ccccc2)n1,i,i,i,i,i,i
Cc1cccc(Nc2nnc(SCC(=O)NCc3cccs3)s2)c1C,nt,i,58,i,i,i
COc1cccc(C(=O)Nc2ccc(C(F)(F)F)n(C)c2=O)c1,i,i,i,i,i,i
CC(c1cccs1)N(C(=O)Nc1ccccc1)C1CCCCC1 (centres undefined),nt,i,i,i,i,i
CCCn1c(SCC(=O)NCCc2ccccc2)nnc1C(C)C,i,nt,nt,i,nt,nt
Cc1ccc(-c2nnc3c(C(F)(F)F)nc4ccccc4n23)cc1,nt,i,i,i,i,4.7
O=C(CC12CC3CC(CC(C3)C1)C2)NC(=S)Nc1ccc(CN2CCOCC2)cc1,i,nt,i,i,nt,nt
COC(=O)c1nnn(-c2cccc(Cl)c2)c1C(=O)OC,nt,nt,nt,i,nt,nt
CC(C)(C)NC(=O)c1cccc(NC(=O)c2ccc(NC(=O)c3ccco3)cc2)c1,nt,i,i,i,100,i
CN(C)c1ccc(C(CNC(=O)c2ccccc2Br)c2c[nH]c3ccccc23)cc1 (centres undefined),i,i,94.3,i,i,i
Cc1cccc(N2CCN(C(=O)C(NS(=O)(=O)c3cccs3)c3ccccc3)CC2)c1C (centres undefined),i,i,62,i,i,i
O=S(=O)(NCc1cccnc1)c1cccn1-c1ncc(C(F)(F)F)cc1Cl,i,nt,i,i,nt,nt
CCOC(=O)C(=CNc1ccc(Oc2cncc(Cl)c2)nc1)C(=O)OCC,i,nt,nt,i,nt,nt
SMILES,ROMK mod,PTEN del growth,L major viab,p97 inhibitor,Insulin prom inh,HCT116 bCat-KO
CCC1CCCCN1S(=O)(=O)c1ccc2c(c1)CCN2C(=O)C1CCC1 (centres undefined),i,i,i,i,i,i
CN(Cc1cnn(C)c1)C(=O)c1ccc(OC2CCN(CCc3ccccc3)CC2)cc1,i,nt,i,i,i,nt
O=C(NCc1ccco1)c1cc(=O)c2ccccc2o1,i,nt,i,i,i,nt
N#Cc1cc(Cl)c(N2CCOCC2)cc1C#N,i,i,i,i,i,i
O/N=C/c1ccc(OCc2ccccc2)c(Br)c1,nt,i,57.1,i,i,i
O=C(NS(=O)(=O)c1ccc(Cl)cc1)c1ccccc1,i,nt,i,i,nt,nt
Cc1cc(O)ccc1N=Cc1c(C(F)(F)F)[nH][nH]c1=O,i,nt,51.9,i,i,nt
Nc1nc(Cl)cc(N2CCCC2)n1,i,nt,i,i,nt,nt
Cc1ccc(-c2c(C(=O)N(C)Cc3ccccc3)oc(=O)c3ccccc23)cc1,i,i,82,i,i,i
O=C1C2CC=CCC2C(=O)N1Cc1ccccc1 (centres undefined),i,i,i,i,i,i
Cc1ccc(NC(=S)N(CCN(C)C)Cc2cc3cc(C)cc(C)c3[nH]c2=O)cc1,nt,i,79,i,i,i
O=[N+]([O-])c1ccccc1NCCOc1ccccc1,i,i,i,i,i,i
CSc1nc(C)nc(N/C=C(\C#N)S(=O)(=O)c2ccccc2Cl)n1,nt,nt,nt,i,nt,nt
COc1ccccc1-c1cc(C(F)(F)F)nc(S(=O)(=O)CCCC(=O)NCc2ccc(F)cc2)n1,i,nt,i,i,i,nt
COc1cc(C2C(C#N)=C(N)Oc3c2ccc2ccccc32)ccc1OCC(=O)Nc1cccc(C)c1 (centres undefined),nt,i,75.7,i,i,i
Nc1nc(COc2ccc(F)cc2Cl)nc(N2CCCCC2)n1,i,nt,i,i,i,nt
Cc1cccc(NC(=S)NCCCN2CCOCC2)c1,i,i,i,i,i,i
O=C(N/N=C/c1c(O)n(Cc2ccccc2)c(=O)c2ccccc12)c1cccnc1,-4.4,nt,i,i,nt,nt
CCNc1ccccc(C(=O)/C=C/c2ccc3c(c2)OCO3)c1=O,i,i,63,i,i,i
Cc1cc(N2CCN(C)CC2)nc2ccc(NC(=S)NCCCN3CCN(C)CC3)cc12,i,nt,i,i,nt,nt
COc1ccc(NC(=O)CSc2cc(C(=O)c3nccn3C)c3ccccc3n2)cc1,i,nt,i,i,nt,nt
Cc1cc(C)cc(NCCC#N)c1,i,i,i,i,nt,i
Cc1ccc(N=c2c([N+](=O)[O-])nn(-c3ccccc3)n2O)c(C)c1,i,i,56,i,i,i
COC(=O)[C@@]1(Cc2ccc(OC)cc2)[C@H]2c3cc(C(=O)N4CCCC4)n(CCO)c3C[C@H]2CN1C(=O)c1ccccc1,i,i,i,i,i,i
O=C(CC1NCCNC1=O)NC1Cc2ccccc2C1 (centres undefined),i,nt,nt,i,nt,nt
SMILES,ROMK mod,PTEN del growth,L major viab,p97 inhibitor,Insulin prom inh,HCT116 bCat-KO
CC(=O)N1CCCC(C(=O)c2ccc(Oc3ccccc3)cc2)C1 (centres undefined),i,nt,i,i,nt,nt
O=c1c2cc(NC(=S)N3CCC(N4CCCCC4)CC3)ccc2nc2n1CCCCC2,i,nt,i,i,i,nt
Cc1nnc(N/N=C/c2ccc([N+](=O)[O-])cc2)n1N,i,nt,i,i,nt,nt
O=C(c1cccc(C(F)(F)F)c1)N1CCOC12CCN(c1ncc(C(F)(F)F)cc1Cl)CC2,i,i,i,i,nt,i
N#CC1=C(N)N(c2ccc(Oc3ccccc3)cc2)C(=O)C1,nt,i,91,i,i,i
c1ccc(OCCCN2CCCC2)cc1,i,i,i,i,i,i
CC(C)OC(=O)c1c(NC(=O)Cn2cnc([N+](=O)[O-])n2)sc2c1CCCC2,nt,i,85,i,i,i
